Each structure is given as a SMILES string. The source made the active and inactive calls.

Experiment [1] has as its system PRMT1 (protein arginine N-methyltransferase 1). Briefly: PRMT1 binders on small-molecule microarrays, primary screen, biochemical, small-molecule microarray, 635 nm fluorescence (AID 1088).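 Note: binding of Prmt1 protein to compounds spotted on small-molecule microarray slides.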 The conditions noted are these: small-molecule microarray binding, higher = more signal.
A short description of experiment [2]: yeast growth modulation, basal conditions, primary screen, YJM789 clinical isolate, OD600, 24 h (AID 1089).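 Note: growth of clinical yeast isolate S. cerevisiae YJM 789 seeded 1000 cells per well; test concentration not given here.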 The note with it: S. cerevisiae YJM789 growth, higher = more signal, called active from +8 up or from −8 down.
A short description of experiment [3]: fission yeast growth modulation, primary screen, strain 972, OD600, 24 h, no modulator (AID 1090).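 Note: basal condition with compound alone and no growth modifier present; test concentration not given here.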 The note with it: S. pombe 972 growth, higher = more signal, called active from +8 up or from −8 down.
The nature of experiment [4]: S. cerevisiae growth modulation with rapamycin, primary screen, strain BY4716, OD600, 96 h (AID 1091). Note: test concentration not given here. The conditions noted are these: higher = more signal, called active from +8 up or from −8 down.
In experiment [5] the target is Torsin-1A-interacting protein 2 (Homo sapiens) (UniProt Q8NFQ8). Kind of experiment: LULL1 binders on small-molecule microarray, primary screen, cell lysate, human LULL1 lysate, 635/667 nm fluorescence (AID 1092).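 Note: probe is lysate of COS7 cells overexpressing human LULL1; score merges per-feature 667 nm fluorescence with signal-to-noise.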 The note with it: hLULL1 lysate binding, 635 nm fluorescence, higher = more signal.
Experiment [6] can be described thus: E. coli growth modulation, two-sided OD650, primary screen, E. coli filamentation project, strain DRC41, 24 h (AID 1093).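 Note: MC1000 strain lacking acrAB efflux and sulA so SOS filamentation is blocked; test concentration not given here.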 The note with it: OD650, 24 h, higher = more signal, called active from +8 up or from −8 down.
Experiment [7] in a line: small-molecule microarray binders of probe aLefty2, primary screen, biochemical, biotinylated probe, 635/667 nm fluorescence (AID 1094).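 Note: score merges spot fluorescence near 667 nm with spot signal-to-noise ratio.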 The conditions noted are these: higher = more signal.
Experiment [8] relates to Noggin (protein binding on small-molecule microarray). Briefly: Noggin binders on small-molecule microarray, primary screen, biochemical, 635/667 nm fluorescence (AID 1095).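 Note: score merges 667 nm feature fluorescence with signal to noise over triplicate slides.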 The note with it: 635 nm fluorescence, higher = more signal.
Experiment [9] concerns the target Neurogenic locus notch homolog protein 3 (Homo sapiens) (UniProt Q9UM47). Briefly: NOTCH3 binders on small-molecule microarray, primary screen, biochemical, 635/667 nm fluorescence (AID 1096). The note with it: NOTCH3 binding, 635 nm fluorescence, higher = more signal.
Experiment [10] is described as follows: small-molecule microarray binders of probe aEGFR, primary screen, biochemical, biotinylated probe, 635/667 nm fluorescence (AID 1097).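 Note: probe is a biotinylated anti-EGFR antibody binding compounds printed on slides; score combines fluorescence near 667 nm and signal to noise of each spot.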 The note with it: higher = more signal.
Experiment [11] concerns Plasmodium falciparum Sir2 (PF13_0152, Sir2A). Kind of experiment: pfSir2 binders on small-molecule microarrays, primary screen, biochemical, small-molecule microarray, 635 nm fluorescence (AID 1098).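 Note: score merges spot fluorescence intensity with its signal-to-noise ratio.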 The conditions noted are these: small-molecule microarray binding, fluorescence 635 nm; higher = more signal.
A short description of experiment [12]: small-molecule microarray binders of probe aDKK1, primary screen, biochemical, biotinylated probe, 635/667 nm fluorescence (AID 1099).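 Note: score merges 667nm spot fluorescence with signal to noise across triplicate slides; reference of the scale not given here.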 The conditions noted are these: higher = more signal.
A short description of experiment [13]: small-molecule microarray binders of probe aCHRDL2, primary screen, biochemical, biotinylated probe, 635/667 nm fluorescence (AID 1100). The note with it: higher = more signal.
A short description of experiment [14]: splicing luciferase reporter signal modulators, primary screen, spliceosome inhibition project, cell-based, HEK293, splice +/- reporter (AID 1101).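 Note: HEK293 cells carrying a splicing-competent luciferase reporter gene; test concentration not given here.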 The note with it: luminescence, 24 h, higher = more signal, called active from +8 up or from −8 down. In general terms: In a reporter assay the amount or activity of a reporter protein is the signal.
The target in experiment [15] is Fibroblast growth factor 10 (Homo sapiens) (UniProt O15520). Briefly: FGF10 binders on small-molecule microarrays, primary screen, biochemical, small-molecule microarray, 635 nm fluorescence (AID 1102). The conditions noted are these: FGF10 binding, fluorescence 635 nm, higher = more signal.
For experiment [16], the system named is glycogen synthase kinase-3 (GSK3A per assay name; protocol says GSK3B). Briefly: GSK3 binders on small-molecule microarrays, primary screen, biochemical, small-molecule microarray, 635 nm fluorescence, GSK3A (AID 1103). Note: the record names both GSK3A and GSK3B. The conditions noted are these: small-molecule microarray binding, fluorescence 635 nm; higher = more signal.
The target in experiment [17] is Epidermal growth factor receptor (Homo sapiens) (UniProt P00533). Kind of experiment: EGFR binders on small-molecule microarrays, primary screen, biochemical, small-molecule microarray, 635 nm fluorescence (AID 1104).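 Note: score merges 667 nm emission intensity with spot signal to noise over triplicate slides.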 The note with it: EGFR binding, higher = more signal.
The target of experiment [18] is Follistatin-related protein 3 (Homo sapiens) (UniProt O95633). Kind of experiment: FSTL3 binders on small-molecule microarrays, primary screen, biochemical, small-molecule microarray, 635 nm fluorescence (AID 1105).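 Note: score merges emission near 667 nm and signal to noise per printed spot across three slides.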 The conditions noted are these: FSTL3 binding, higher = more signal.
The target in experiment [19] is Dickkopf-related protein 1 (Homo sapiens) (UniProt O94907). Briefly: DKK1 binders on small-molecule microarrays, primary screen, biochemical, small-molecule microarray, 635 nm fluorescence scan (AID 1106).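 Note: score merges emission near 667 nm with signal to noise over three replicate slides.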 The note with it: DKK1 binding, higher = more signal.
The subject of experiment [20] is Inhibin beta A chain (activin A). Kind of experiment: INHBA (activin A) binders on microarrays, primary screen, biochemical, small-molecule microarray, 635 nm fluorescence scan (AID 1107).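 Note: mouse activin A protein probed at 4.33 µg/mL on printed slides; score merges bound-protein fluorescence near 667 nm with spot signal-to-noise.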 The conditions noted are these: small-molecule microarray binding, higher = more signal.

Neurogenic locus notch homolog protein 3 (Homo sapiens), sequence (Q9UM47 whole entry, looked up): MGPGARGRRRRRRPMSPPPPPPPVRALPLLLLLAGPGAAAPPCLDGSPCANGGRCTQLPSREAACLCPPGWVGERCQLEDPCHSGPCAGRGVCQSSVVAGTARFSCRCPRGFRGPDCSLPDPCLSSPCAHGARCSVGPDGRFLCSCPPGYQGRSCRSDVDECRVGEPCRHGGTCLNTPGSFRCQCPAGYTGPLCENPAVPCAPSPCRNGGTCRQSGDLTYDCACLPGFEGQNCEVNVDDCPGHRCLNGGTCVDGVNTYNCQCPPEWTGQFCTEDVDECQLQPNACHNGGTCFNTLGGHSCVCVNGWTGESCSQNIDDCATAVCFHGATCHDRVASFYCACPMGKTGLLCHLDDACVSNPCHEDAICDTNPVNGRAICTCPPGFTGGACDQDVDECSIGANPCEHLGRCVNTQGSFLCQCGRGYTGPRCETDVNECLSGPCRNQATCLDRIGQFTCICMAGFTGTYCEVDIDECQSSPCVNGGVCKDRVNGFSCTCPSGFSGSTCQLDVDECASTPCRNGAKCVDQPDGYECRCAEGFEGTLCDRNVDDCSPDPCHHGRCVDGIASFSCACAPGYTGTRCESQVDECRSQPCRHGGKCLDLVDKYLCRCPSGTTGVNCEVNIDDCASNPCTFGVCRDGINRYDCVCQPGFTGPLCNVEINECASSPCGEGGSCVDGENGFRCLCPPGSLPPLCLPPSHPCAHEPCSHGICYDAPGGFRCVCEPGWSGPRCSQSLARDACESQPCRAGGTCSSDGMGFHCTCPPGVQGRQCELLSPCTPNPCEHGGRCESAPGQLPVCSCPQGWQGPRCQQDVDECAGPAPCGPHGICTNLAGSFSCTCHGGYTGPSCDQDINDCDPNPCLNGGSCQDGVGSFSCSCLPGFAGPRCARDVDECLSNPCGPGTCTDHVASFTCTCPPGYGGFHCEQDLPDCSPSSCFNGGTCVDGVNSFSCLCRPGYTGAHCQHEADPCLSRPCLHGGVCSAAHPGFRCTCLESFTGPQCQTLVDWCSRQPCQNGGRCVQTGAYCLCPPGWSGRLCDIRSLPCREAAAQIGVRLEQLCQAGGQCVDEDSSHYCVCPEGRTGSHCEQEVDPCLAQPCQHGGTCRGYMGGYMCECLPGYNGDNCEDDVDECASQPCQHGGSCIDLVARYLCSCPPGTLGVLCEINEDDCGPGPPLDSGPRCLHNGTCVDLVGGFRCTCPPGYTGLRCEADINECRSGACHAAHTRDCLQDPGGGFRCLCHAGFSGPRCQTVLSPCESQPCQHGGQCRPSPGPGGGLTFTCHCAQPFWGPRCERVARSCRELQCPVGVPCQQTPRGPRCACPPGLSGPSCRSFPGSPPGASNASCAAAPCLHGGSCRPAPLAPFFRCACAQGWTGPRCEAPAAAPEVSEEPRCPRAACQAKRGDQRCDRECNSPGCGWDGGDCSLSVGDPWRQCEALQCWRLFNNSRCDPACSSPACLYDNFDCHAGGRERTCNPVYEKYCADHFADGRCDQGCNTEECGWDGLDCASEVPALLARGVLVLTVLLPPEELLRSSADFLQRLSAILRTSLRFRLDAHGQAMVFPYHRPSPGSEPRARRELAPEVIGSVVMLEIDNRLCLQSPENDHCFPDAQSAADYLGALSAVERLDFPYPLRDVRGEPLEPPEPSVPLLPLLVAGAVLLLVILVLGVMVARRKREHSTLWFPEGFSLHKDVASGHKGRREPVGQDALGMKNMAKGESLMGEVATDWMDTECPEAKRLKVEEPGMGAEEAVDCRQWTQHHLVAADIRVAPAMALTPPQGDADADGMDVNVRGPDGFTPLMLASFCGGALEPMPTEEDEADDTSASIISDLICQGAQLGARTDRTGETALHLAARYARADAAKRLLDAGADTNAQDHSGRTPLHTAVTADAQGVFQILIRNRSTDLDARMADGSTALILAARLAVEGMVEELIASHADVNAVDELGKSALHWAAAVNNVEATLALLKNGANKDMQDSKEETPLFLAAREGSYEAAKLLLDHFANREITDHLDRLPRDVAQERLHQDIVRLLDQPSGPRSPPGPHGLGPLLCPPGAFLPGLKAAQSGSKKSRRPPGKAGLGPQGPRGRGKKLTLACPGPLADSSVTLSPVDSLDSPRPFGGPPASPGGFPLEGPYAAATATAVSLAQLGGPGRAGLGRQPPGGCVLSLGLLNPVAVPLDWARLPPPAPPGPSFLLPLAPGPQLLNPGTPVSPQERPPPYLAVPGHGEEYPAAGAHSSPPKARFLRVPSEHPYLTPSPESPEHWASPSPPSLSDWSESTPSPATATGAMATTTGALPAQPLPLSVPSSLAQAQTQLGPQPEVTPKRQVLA
Follistatin-related protein 3 (Homo sapiens), sequence (O95633 whole entry, looked up): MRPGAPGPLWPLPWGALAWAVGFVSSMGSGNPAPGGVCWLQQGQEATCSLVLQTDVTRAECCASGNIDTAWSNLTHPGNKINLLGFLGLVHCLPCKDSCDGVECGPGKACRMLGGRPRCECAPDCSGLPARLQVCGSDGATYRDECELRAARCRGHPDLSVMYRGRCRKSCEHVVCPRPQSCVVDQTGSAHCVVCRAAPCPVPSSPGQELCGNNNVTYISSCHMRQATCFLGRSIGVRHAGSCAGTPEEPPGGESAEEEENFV
Epidermal growth factor receptor (Homo sapiens), sequence (P00533 whole entry, looked up): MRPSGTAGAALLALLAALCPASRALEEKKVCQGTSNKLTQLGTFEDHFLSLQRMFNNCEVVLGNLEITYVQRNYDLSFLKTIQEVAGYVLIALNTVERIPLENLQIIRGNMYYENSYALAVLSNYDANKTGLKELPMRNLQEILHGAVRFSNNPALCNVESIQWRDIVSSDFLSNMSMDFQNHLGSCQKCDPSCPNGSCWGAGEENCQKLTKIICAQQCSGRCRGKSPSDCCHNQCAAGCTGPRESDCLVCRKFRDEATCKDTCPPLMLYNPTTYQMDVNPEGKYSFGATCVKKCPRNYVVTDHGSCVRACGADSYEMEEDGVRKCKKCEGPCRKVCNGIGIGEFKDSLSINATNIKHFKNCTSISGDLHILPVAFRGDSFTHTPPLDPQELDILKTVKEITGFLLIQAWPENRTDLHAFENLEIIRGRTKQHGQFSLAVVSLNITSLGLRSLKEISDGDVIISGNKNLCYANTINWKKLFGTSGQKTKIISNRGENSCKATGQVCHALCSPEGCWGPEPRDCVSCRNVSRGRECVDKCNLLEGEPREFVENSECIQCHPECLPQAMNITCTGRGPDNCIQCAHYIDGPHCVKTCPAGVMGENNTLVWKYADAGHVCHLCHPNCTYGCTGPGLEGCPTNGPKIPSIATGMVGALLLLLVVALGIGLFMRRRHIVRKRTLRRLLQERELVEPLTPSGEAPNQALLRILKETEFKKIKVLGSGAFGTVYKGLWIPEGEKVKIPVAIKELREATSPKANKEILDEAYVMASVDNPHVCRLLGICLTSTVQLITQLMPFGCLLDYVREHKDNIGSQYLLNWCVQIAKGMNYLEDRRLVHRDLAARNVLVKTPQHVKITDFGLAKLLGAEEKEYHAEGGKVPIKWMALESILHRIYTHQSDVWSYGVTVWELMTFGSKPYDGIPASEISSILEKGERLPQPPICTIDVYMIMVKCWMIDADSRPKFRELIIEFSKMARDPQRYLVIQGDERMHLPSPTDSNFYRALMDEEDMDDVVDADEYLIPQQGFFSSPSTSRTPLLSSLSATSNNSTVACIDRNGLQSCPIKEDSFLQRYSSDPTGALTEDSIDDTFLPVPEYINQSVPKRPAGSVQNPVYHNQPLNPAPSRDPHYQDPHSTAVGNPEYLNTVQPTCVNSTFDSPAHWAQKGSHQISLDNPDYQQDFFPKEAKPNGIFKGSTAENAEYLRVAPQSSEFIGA
Fibroblast growth factor 10 (Homo sapiens), sequence (O15520 whole entry, looked up): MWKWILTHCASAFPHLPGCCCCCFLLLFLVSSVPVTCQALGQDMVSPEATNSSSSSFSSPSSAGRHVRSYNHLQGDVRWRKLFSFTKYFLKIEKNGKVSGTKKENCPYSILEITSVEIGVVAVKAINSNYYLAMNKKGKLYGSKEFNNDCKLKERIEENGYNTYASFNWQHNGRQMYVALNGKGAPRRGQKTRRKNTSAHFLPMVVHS
Torsin-1A-interacting protein 2 (Homo sapiens), sequence (Q8NFQ8 whole entry, looked up): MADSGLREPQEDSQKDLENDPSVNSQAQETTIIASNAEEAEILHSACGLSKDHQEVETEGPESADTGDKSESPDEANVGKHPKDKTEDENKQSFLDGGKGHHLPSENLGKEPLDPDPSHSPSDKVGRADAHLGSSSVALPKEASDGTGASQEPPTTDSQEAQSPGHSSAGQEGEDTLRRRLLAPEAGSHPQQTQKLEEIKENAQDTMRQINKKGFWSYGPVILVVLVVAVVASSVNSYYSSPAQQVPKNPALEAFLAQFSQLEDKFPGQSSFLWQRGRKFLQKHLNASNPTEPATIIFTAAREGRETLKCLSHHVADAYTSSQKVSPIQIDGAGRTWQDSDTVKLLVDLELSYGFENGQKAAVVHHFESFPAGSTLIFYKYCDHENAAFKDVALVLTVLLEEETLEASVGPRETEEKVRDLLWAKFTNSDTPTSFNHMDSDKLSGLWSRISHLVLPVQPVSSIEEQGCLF
Dickkopf-related protein 1 (Homo sapiens), sequence (O94907 whole entry, looked up): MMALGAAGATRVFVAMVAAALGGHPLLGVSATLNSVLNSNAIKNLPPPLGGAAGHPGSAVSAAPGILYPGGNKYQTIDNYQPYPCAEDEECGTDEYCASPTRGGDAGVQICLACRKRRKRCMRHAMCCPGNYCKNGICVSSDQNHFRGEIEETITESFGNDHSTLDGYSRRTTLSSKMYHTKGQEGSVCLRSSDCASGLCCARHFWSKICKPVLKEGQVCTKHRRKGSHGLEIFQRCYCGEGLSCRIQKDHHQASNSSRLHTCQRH

As for `CCN1C(=O)[C@@H]2[C@H]3C(=CC[C@@H]2C1=O)C1(OCCCO1)[C@H]1O[C@H]1[C@H]3O`, the composite z-score is 1.44 in [1]; 0.899 in experiment [5]; -0.16 in [7]; 0.643 in experiment [8]; 1.07 in experiment [9]; 0.0043 in [10]. For the same compound, the composite z-score in experiment [11] is 0.416; in experiment [12], 0.195; in experiment [13], -0.0468; in experiment [15], 1.39; in experiment [16], 1.34; in experiment [17] it was 0.286. The composite z-score is 1.22 in experiment [18], 0.739 in [19] and -0.0212 in experiment [20]. The z-score is 1.17 (inactive) in [2]; -6.63 (inactive) in experiment [3]; 1.66 (inactive) in experiment [4]; -0.0556 (inactive) in experiment [6]; -9.75 (active) in experiment [14].

Take `CC=CC1=C(CO)C(=O)[C@@H]2O[C@@H]2C1=O`: the composite z-score in experiment [1] is 0.114; in experiment [5], -1.02; in [7], -0.199; in experiment [8] it was 1.58; in [9] it was 0.406; in [10], 0.0083. Also, the composite z-score in experiment [11] was 0.148; in experiment [12], -0.703; in experiment [13] it was -1.79; in experiment [15] it was 0.799; in [16], 0.571; in experiment [17], 1.01. Besides, the composite z-score stood at 1.17 in experiment [18], 1.57 in [19] and 1.49 in [20]. For the same compound, the z-score in experiment [2] is -0.767 (inactive); in experiment [3], -0.738 (inactive); in experiment [4], -0.624 (inactive); in experiment [6], 0.199 (inactive); in experiment [14] it was -0.546 (inactive).

Turning to `O=C(NN=C1C[C@@H](O)[C@@H](O)[C@@H]2[C@@H]3C(=O)N(C[C@@H]4CCCO4)C(=O)[C@@H]3CC[C@H]12)OCc1ccccc1`, the composite z-score in [1] is -0.166; in experiment [5] it was 0.126; in experiment [7], 0.0061; in experiment [8] it was -0.284; in experiment [9] it was -0.696; in experiment [10], -0.19. Moreover, the composite z-score in experiment [11] is 0.278; in [12] it was 0.545; in experiment [13], 0.768; in [15], -0.132; in experiment [16], -0.658; in experiment [17], -0.0485. Also, the composite z-score is -0.281 in [18], -0.575 in experiment [19] and 0.902 in experiment [20]. Moreover, the z-score in experiment [2] was 0.387 (inactive); in [3] it was 0.499 (inactive); in experiment [4] it was -0.186 (inactive); in experiment [6], 0.52 (inactive); in experiment [14], 0.0311 (inactive).

Turning to `CC(CCN1CCCCc2nc(C)c(C)cc21)=NOC[C@@H](C)[C@H](OCc1ccccc1)C(C)C`, the composite z-score is -0.262 in experiment [1]; -0.569 in experiment [5]; -0.467 in experiment [7]; -1.02 in [8]; -1.53 in experiment [9]; -0.551 in experiment [10]. Also, the composite z-score in experiment [11] is -0.399; in experiment [12], -0.624; in experiment [13] it was -0.579; in experiment [15], -1.78; in experiment [16] it was -1.03; in experiment [17], -1.77. For the same compound, the composite z-score is -2.25 in [18], -0.991 in experiment [19] and 0.736 in experiment [20]. Moreover, the z-score in experiment [2] was -2.75 (inactive); in [3], -5.66 (inactive); in experiment [4], -0.677 (inactive); in experiment [6], -1.42 (inactive); in [14], -1.22 (inactive).

Consider `CCCNC(=O)OC[C@H]1O[C@H](CCON=Cc2ccc(C(=O)N3[C@H](c4ccc(C)cc4)[C@@H](C)CC[C@H]3C(=O)OC)cc2)C=C[C@@H]1Oc1ccc(OC)cc1`, for which the composite z-score was 1.15 in experiment [1]; 1.02 in experiment [5]; -0.263 in [7]; 1.03 in experiment [8]; 0.607 in experiment [9]; -0.307 in experiment [10]. The composite z-score was 0.463 in experiment [11]; -0.186 in [12]; -0.0627 in experiment [13]; 0.523 in experiment [15]; 0.581 in experiment [16]; 0.417 in [17]. The composite z-score in experiment [18] turned out to be 0.355; in experiment [19], 0.0399; in experiment [20], 0.446. The z-score in experiment [2] is 0.0299 (inactive); in experiment [3], 1.68 (inactive); in experiment [4], 1.25 (inactive); in experiment [6], 0.215 (inactive); in [14] it was -0.357 (inactive).
